Over roughly 33,000 sequences, “E-score (-0.5 to 0.5)” has its median near -0.012; the highest 2% begin near 0.27. The entries come from a sample that favours the highest values as a whole.
biological target: T1, Vhr1 (UniProt P40522); assay: PBM E-score (8-mer binding enrichment) (E-score (-0.5 to 0.5)); higher = stronger / more preferred TF binding; conditions: protein concentration: 200 nM; construct: GST-full length
T1 sequence: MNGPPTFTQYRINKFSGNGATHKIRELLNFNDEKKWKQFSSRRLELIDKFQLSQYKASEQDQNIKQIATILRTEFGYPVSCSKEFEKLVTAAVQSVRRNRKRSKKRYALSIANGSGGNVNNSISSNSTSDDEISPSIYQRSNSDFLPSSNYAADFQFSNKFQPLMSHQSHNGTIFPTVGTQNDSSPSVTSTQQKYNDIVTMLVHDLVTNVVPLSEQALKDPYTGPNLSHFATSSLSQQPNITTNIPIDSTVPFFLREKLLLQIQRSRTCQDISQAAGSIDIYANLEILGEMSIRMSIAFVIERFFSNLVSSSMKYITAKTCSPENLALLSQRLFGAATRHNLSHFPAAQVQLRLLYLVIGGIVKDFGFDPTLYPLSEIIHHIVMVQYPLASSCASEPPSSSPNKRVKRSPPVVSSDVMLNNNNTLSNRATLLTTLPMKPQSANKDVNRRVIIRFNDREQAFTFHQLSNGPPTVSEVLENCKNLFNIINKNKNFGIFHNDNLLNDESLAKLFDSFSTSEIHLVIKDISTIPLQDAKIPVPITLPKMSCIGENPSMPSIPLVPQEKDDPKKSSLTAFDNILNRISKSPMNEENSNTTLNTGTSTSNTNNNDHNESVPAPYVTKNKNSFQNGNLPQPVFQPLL
How it was run: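 For each ungapped eight-base word taken together with its reverse complement, the Universal PBM Analysis Suite assigned an E-score. Binding data came from GST-tagged yeast transcription factors, applied at about 100-200 nM, on universal all-10-mer Agilent arrays made double-stranded by primer extension. Fluorescent anti-GST marked bound protein, and scans were normalised with masliner.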

Sequence | PBM E-score
TCGACCCA | 0.166
CACTGCGG | 0.213
CTCCCTAA | -0.107
GACCCGCC | 0.322
ACTATGAG | 0.181
AGTCACAC | 0.415
GAGTGTGC | 0.0366
GCTGAGTA | 0.0378
ACTCACAA | 0.286
CGTCATAG | -0.155
ACCACCCA | 0.192
ACCATAGG | 0.0531
GTGGGTGA | 0.331
AGATCCCG | 0.297
AAGAAGCT | -0.191
AGCGCACA | 0.00461
ACATGTGA | 0.0459
TGCAATAA | -0.0029
TATCATGA | 0.189
GGTAATGA | 0.023
GCGACCCC | 0.0605
CCCCATGA | 0.0682

Sequence | PBM E-score
CGTGAGTC | 0.428
ACGAGTTG | 0.0198
ATTCAATA | -0.0197
GAGTCGGA | 0.416
CACGAGTA | 0.0881
GCGGCCAC | 0.0847
CCGACTCC | 0.45
CCCCTACG | -0.139
CTAGTCGC | 0.0967
AGTCATCG | 0.44
AACCAGGA | -0.00068
CAGAGTGA | 0.0508
CCGTCATC | -0.0774
GGAATCCC | 0.034
ACTCAACG | 0.171
ACAAGAGT | 0.108
CATGGAGG | -0.101
CACCCACA | 0.241
CACTCACA | 0.264
CAAGAGTA | 0.167
AGCGAGTG | 0.192
GTATAGAC | 0.145

Sequence | PBM E-score
ACCACATA | 0.125
ATTCGGCG | -0.00502
GGAATGCA | 0.0844
CCAATGGG | -0.103
AGTTAGTC | 0.291
CCGCCAAC | 0.163
GGTACTCA | 0.281
CTCATGAC | 0.326
GAGTACTC | 0.345
CAGTCATA | 0.291
CACGAATC | 0.288
TCCAGAAA | -0.0568
AAAGTAGG | -0.0386
TCGTCGCA | 0.111
ACAGCCTA | 0.0389
AGCCGCGG | 0.178
CAAGAATC | 0.179
TACTCCGA | 0.174
CTGACCCC | -0.0745
CCAGCTGC | -0.105
CACTCCGC | 0.144
GATCATGC | 0.0952

Sequence | PBM E-score
CCCGCCCA | 0.301
AGGGGCGA | 0.113
AAGAAAGT | -0.0406
GGGGCCCA | -0.0152
GTCATCGA | 0.205
GTAGTCAC | 0.441
CGGAATAA | -0.0766
AAGTCGCA | 0.173
GCCCACCA | -0.125
ATTGTGAA | -0.0037
ATCACTCA | 0.234
CGAATCAG | 0.344
GGCAGACA | -0.0678
TGGTCACA | 0.035
CACTACTC | 0.205
ATGGAATC | 0.28
CCAAAAGA | -0.201
AGGAGTAA | 0.0927
CCGGCCGA | 0.031
CAGTCCGA | 0.126
ATGGTTCC | 0.318
ATCATCAG | 0.0874
